Rows were chosen to be rich in hits. Some 1.4% of all compounds tested hit in one or more screens of this group.
MsrA inhibitor: inhibitors of bovine MsrA. purified bovine MsrA, absorbance read-out. inhibition, % at 15.5 µM. actives 0.75% (n = 360,000); in the data active = inhibition above about 4.5%;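 also: 0% = vehicle wells with enzyme and 100% = reference inhibitor wells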
bovine MsrA act: bovine methionine sulfoxide reductase A activation. purified bovine MsrA, absorbance read-out. activation, % at 10.6 µM. actives 0.3% (n = 360,000); in the data active = activation above about 7.5%;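 also: 0% = vehicle and 100% = reference activator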
14-3-3 Bad PPI: disrupts binding of bovine 14-3-3 zeta to phospho-Bad peptide; inhibition, % at 21.7 µM; TR-FRET 14-3-3zeta/Dy647-pBad peptide displacement, 1 h; AID 781; P63103; actives 0.71% (n = 220,000);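 active = inhibition above about 70%, limit read from the data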;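 also: 0% = full 14-3-3 plus peptide FRET controls and 100% = background without 14-3-3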
Target sequence (P63103 whole entry, looked up): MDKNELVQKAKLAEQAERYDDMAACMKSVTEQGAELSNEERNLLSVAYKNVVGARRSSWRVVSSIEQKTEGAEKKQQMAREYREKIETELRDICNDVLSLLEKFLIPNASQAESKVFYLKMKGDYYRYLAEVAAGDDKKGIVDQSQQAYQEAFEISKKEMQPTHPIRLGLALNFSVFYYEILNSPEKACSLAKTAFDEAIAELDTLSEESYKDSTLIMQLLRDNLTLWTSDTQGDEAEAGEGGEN
p-CIP stab down: compounds decreasing mouse p/CIP protein stability | decrease of EGFP signal, % at 10 µM | actives 0.01% (n = 290,000) | AID 1984 | F442A p/CIP-EGFP cells, EGFP fluorescence, 16 h | Q05BA5;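 active = EGFP signal decrease of at least 30% at 10 µM or well 3 SD below plate mean, unless failing retest; inactive = the rest, including hits failing retest or dose response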
Active calls of the source: *; nt = no result shown; [ ] = dose if it differs, or a comment.

SMILES | MsrA inhibitor | bovine MsrA act | 14-3-3 Bad PPI | p-CIP stab down
COc1ccc(S(=O)(=O)N2CCCc3nc(-c4ccc(F)cc4)ccc32)cc1 | -0.7 | nt | nt | nt
CC(=O)N(C)C1=C(O)c2ccccc2C(=O)C1=O | 1.1 | -2.3 | 70.3* | -2.0
Cc1ccc(CNc2ncc(-c3ccc4c(c3)OCO4)n2C)cc1 | -0.6 | -1.3 | 24.9 | 4.7
O=C(CCCCCN1C(=O)c2ccccc2C1=O)NCc1ccccn1 | -0.6 | 7.7 | 76.8* | 7.4
O=C(Nc1cccc(Cl)c1)Nc1nnc(-c2ccncc2)s1 | 1.0 | -5.4 | 81.0* | -25.5
C/C=C/c1ccc(OCCOc2cc(C=O)ccc2OC)c(OC)c1 | -0.5 | -3.8 | 7.5 | -2.0
N=C1S/C(=C\c2ccc(-c3cccc(Cl)c3)o2)C(=O)N1c1nccs1 | -0.1 | -2.4 | 74.2*[fluorescence artefact?] | -3.4
Cc1cccn2c(/C=N/OCc3cccc(F)c3)c(-c3ccc(Cl)cc3)nc12 | 1.9 | -4.9 | -2.5 | -14.1
CC(C)(C)c1ccc(C#C[C@@H]2C=C[C@@H](O)[C@@H](COC(=O)Nc3ccccc3)O2)cc1 | 0.1 | nt | nt | nt
C/C=C/c1ccc(OCCCn2cncn2)c(OC)c1 | -0.5 | -5.4 | 74.1* | -4.2
Nc1[nH]c(C(=O)c2ccccc2)c(-c2ccccn2)c1C(=O)c1c[nH]c2ccc(F)cc12 | 0.7 | nt | nt | nt
C[C@H](O)[C@@H]1C(=O)N2CCc3c([nH]c4c(-c5ccccc5)cccc34)[C@@H]2C[C@@H]1N(C)C(=O)OCc1ccccc1 | 0.5 | nt | nt | nt
COC1=CC(=O)CC(C)C12Oc1c(Cl)c(OC)cc(OC)c1C2=O (stereo not drawn) | 0.3 | -2.1 | 77.2* | -6.7
Clc1cccc(-c2ccc(/C=N/n3cnnc3)o2)c1 | 4.6* | -12.0 | 8.7 | 6.1
CN(Cc1ccc2c(c1)CCCN2C)C(=O)[C@@H](Cc1ccccc1)NC(=O)[C@H]1O[C@@H](n2ccc(=O)[nH]c2=O)[C@H](O)[C@@H]1O | -0.8 | nt | nt | nt
O=C(Nc1ccc(F)cc1)c1ccc(-n2ccnc2)nc1 | 0.9 | -2.2 | 86.4* | 0.7
O=C(Nc1ccc(C(=O)O)cc1)/C(=C\c1ccc2c(c1)OCO2)NC(=O)c1ccccc1 | 3.9 | -16.4 | 5.1 | 8.3
O=S(=O)(c1ccccc1F)N1CCN(Cc2nc3ccccc3[nH]2)CC1 | -1.1 | -3.6 | 81.7* | -7.3
Cc1nn(-c2ccccc2)c(Cl)c1/C=N/Nc1ccc(S(=O)(=O)Nc2ccccc2C(=O)O)cc1[N+](=O)[O-] | 0.6 | -8.9 | 88.2*[fluorescence artefact?] | -20.5
O=C(CCN1CCN(C(=O)c2ccco2)CC1)Nc1ccc(F)cc1 | 1.0 | -4.4 | 1.4 | -7.3
CCCCCCCCN1C(=O)[C@@H](CC(=O)NCc2cccs2)C[C@@]2(C(=O)OC)C1=C[C@H](C(C)(C)C)O[C@@H]2C | -0.2 | nt | nt | nt
O=C(N/N=C/c1ccc([N+](=O)[O-])cc1)c1cc(-c2ccc3c(c2)OCO3)n[nH]1 | -1.6 | -11.2 | 76.2* | -2.7
C=CCn1c(SCC(=O)Nc2ccccc2OC)nnc1-c1ccccn1 | -0.4 | -11.8 | 79.1* | -4.5
CC(C)(C)C1CCC(OCC(O)CN2CCN(c3ccccc3)CC2)CC1 (stereo not drawn) | -0.4 | -2.7 | 74.8* | -4.0
CCC(Sc1nc2ccccc2c2nc3ccccc3n12)C(=O)NCc1ccco1 (stereo not drawn) | nt | nt | 77.7* | -1.5
SMILES | MsrA inhibitor | bovine MsrA act | 14-3-3 Bad PPI | p-CIP stab down
CCN1C(=O)/C(=C\c2cn(-c3ccccc3)nc2-c2cccnc2)SC1=S | -0.9 | -2.5 | 77.9* | 3.8
CN(C)C(=O)N1CCN(C(=O)[C@H](CCc2ccccc2)NC(=O)[C@H]2O[C@@H](n3cnc4c(N)ncnc43)[C@H](O)[C@@H]2O)CC1 | -0.4 | nt | nt | nt
CC(CN1CCN(C)CC1)OC(=O)c1ccccc1 (stereo not drawn) | 0.8 | 0.5 | 71.1* | 1.4
CN1OC[C@@H]2CN(C(=O)C3CCCCC3)[C@H](c3ccc(N4CCCCC4)cc3)C[C@@H]21 | -0.4 | nt | nt | nt
NC(=O)c1ncn([C@@H]2O[C@H](C(=O)N3CCCN(Cc4ccccc4F)CC3)[C@@H](O)[C@H]2O)n1 | -0.9 | nt | nt | nt
O=C(c1cccs1)N1CCN(Cc2ccncc2)CC1 | 0.2 | -0.4 | 73.5* | -0.1
COc1cccc(N2CC(O)=C(c3nc4ccccc4c(=O)[nH]3)C2=N)c1 | nt | -12.6 | 0.4 | -14.2
OC(c1ccccc1)(c1ccccc1)C1CCN(CCCOc2ccc(-c3ccncc3)cc2)CC1 | 1.0 | nt | nt | nt
O=C(Nc1ccc2oc(=O)ccc2c1)c1ccc(-c2cccc(Cl)c2)o1 | -1.0 | -0.4 | 92.1* | -10.2
O=C(c1cccnc1)N1CCN(CCCc2ccccc2)CC1 | -0.3 | -0.9 | 72.2* | -19.2
Cc1ccccc1CN1CCN(C(=O)c2ccc(F)cc2)CC1 | -0.8 | -1.4 | nt | 3.0
CCN(CC(=O)Nc1cc(Cl)ccc1OC)CC(=O)NC1CCS(=O)(=O)C1 (stereo not drawn) | -1.1 | -4.0 | 73.9* | -10.5
C/C(=N\Nc1ccc(C(=O)c2c(C)cc3ccccn23)cc1[N+](=O)[O-])c1ccc(O)cc1 | 0.0 | -4.4 | 7.2 | 0.3
CC(=O)N1CCN(c2ccc(N3CCN(C(C)=O)[C@H](C)C3)c(C)c2)[C@@H](C)C1 | 0.0 | nt | nt | nt
Cc1cc2cc3c(cc2nc1SCC(=O)OC(C)C)OCCO3 | 1.2 | -3.5 | 90.7*[fluorescence artefact?] | -0.3
O=C(CSc1nc2ccccc2n1CC(=O)NCc1ccccc1)NCc1ccco1 | -1.1 | -9.3 | -8.7 | -3.6
CCC/C(=C1/c2ccccc2C(=O)N1c1ccccc1)c1ccc(C=O)o1 | 0.0 | nt | nt | nt
COc1cc(C(c2nnnn2C2CCCC2)N2CCc3ccccc3C2)ccc1O (stereo not drawn) | 0.4 | -13.6 | 61.2 | -13.8
CC1CN(C)C(C)C/C1=N\Oc1ccc([N+](=O)[O-])cc1 (stereo not drawn) | 0.9 | -4.6 | 17.6 | -9.6
Cc1cc(C)nc(NS(=O)(=O)c2ccc(Br)cc2)n1 | 0.6 | -3.4 | 84.5* | -7.5
CN(C)N=Nc1nc[nH]c1C(N)=O | 2.5 | -2.0 | nt | nt
Cc1c(/C(O)=C2/C(=O)C(=O)N(CCN(C)C)C2c2ccc(C(C)C)cc2)cnn1-c1ccccc1 (stereo not drawn) | 3.3 | 3.3 | 87.9* | 7.3
COc1ccc(C(O)c2nccc3cc(OC)c(OC)cc23)cc1OC (stereo not drawn) | 0.0 | -6.9 | 91.9* | 0.2
COc1ccc2nc(N3C(=O)/C(=C/c4ccc(Cl)cc4)NC3=S)sc2c1 | -0.5 | -3.2 | 72.3*[fluorescence artefact?] | -2.0
O=C(C1CCCN(Cc2cccc(F)c2)C1)N1CCCCC1 (stereo not drawn) | -0.7 | -10.6 | 86.2* | -4.1
SMILES | MsrA inhibitor | bovine MsrA act | 14-3-3 Bad PPI | p-CIP stab down
CCN1C(=O)/C(=C/c2nc3ccccc3c(=O)n2-c2ccc(C)cc2)c2ccccc21 | 1.6 | -7.4 | 11.0 | -12.7
CCOC(=O)C1CCN(C2=NC(=O)/C(=C/c3ccc(Cl)cc3)S2)CC1 | 4.7* | -2.8 | nt | 4.5
COc1cc(N)c(C(O)c2nccc3cc(OC)c(OC)cc23)cc1OC (stereo not drawn) | 1.6 | -0.1 | nt | 2.8
COc1ccc(-c2nnn3c2C2c4cc(-c5cccc(F)c5)ccc4CCN2C(=O)C3)cc1 (stereo not drawn) | 1.6 | nt | nt | nt
Cc1ccc(/C=C2\SC(N3CCCC3)=NC2=O)cc1 | 4.6* | nt | -2.5 | 1.2
COc1ccc(/C=C2\SC(=O)N(CC(=O)Nc3ccc(O)cc3)C2=O)cc1OC | 2.9 | -2.3 | nt | -3.6
Oc1cccc(/C=N/NC(=S)Nc2cccnc2)c1O | 3.4 | -3.9 | -6.5 | -2.6
COc1cccc(OC)c1OCC(O)CN1CCN(c2ccccc2)CC1 (stereo not drawn) | -0.3 | -9.7 | 71.9* | -4.8
O=C(Cc1cccs1)N/N=C/C=C/c1ccccc1[N+](=O)[O-] | 0.7 | -11.1 | -5.6 | -9.3
C=CCC(C)(NCc1ccccc1)c1ccco1 (stereo not drawn) | -0.3 | -1.7 | 72.5* | 0.2
Cc1ccc(CCNC(=O)C2CCCN(S(=O)(=O)N3CC(C)CC(C)C3)C2)cc1 (stereo not drawn) | 0.6 | -3.6 | nt | 0.2
